This passage reports inhibition results from PubChem BioAssay AID1850 (Southern Research Specialized Biocontainment Screening …, 2009).

Values joined by “and” are separate entries in the source; they are usually repeats but may differ in a detail not shown here. Equal entries are not always repeated. The whole screen tested about 310,000 compounds, of which about 1,000 (0.32%) were called active. No rule for the calls is given here. A selection follows. Results with a measured potency or affinity are listed apart.

The assay in a line: PhoP regulon inhibitors, Salmonella typhi PhoP promoter GFP reporter, confirmatory (AID 1850).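 Also: 0% = induced wells with vehicle and 100% = uninduced wells.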 The note with it: fluorescence, 4 h, at 50 µM, hits give high values.
As for `O=[N+]([O-])c1ccc(N/N=C/c2ccccc2)c(F)c1`, the inhibition – broadly, the change of the read-out against control, counted positive when it falls – was -8.42% (inactive). Next, `O=C(CCc1nnc(Cc2ccc(-c3ccccc3)cc2)o1)NCCc1cccnc1`: -5.62% (inactive); `O=C(Oc1c(Cl)cc(Cl)c2cccnc12)c1cccs1`: 13.7% (inactive); `O=C(Oc1ccc(Cl)c2cccnc12)c1cccc([N+](=O)[O-])c1`: -4.89% (inactive).

Regarding `O=C(Oc1ccc(Cl)c2cccnc12)c1ccco1`, the inhibition is -5.73% (inactive). For the compound `O=C(Oc1cccc2cccnc12)c1cccc([N+](=O)[O-])c1`, the inhibition is 1.2% (inactive). The figure for `O=C(Nc1cccc(Cl)c1)c1ccc(=O)[nH]n1` is 12.7% (inactive); for `CC1CCC(NC(=O)c2nn(C)c3c2CS(=O)(=O)c2ccccc2-3)CC1` (stereo unspecified) it is 5.03% (inactive). Next, `COc1cccc(C(=O)NNC(=O)Cc2ccc(Cl)cc2)c1`: -3.92% (inactive); `CSCCC(N=C(NS(=O)(=O)c1ccc(C)cc1)c1ccccc1)C(=O)O` (stereo unspecified): -3.75% (inactive); `CCC(C)(C)NC(=O)CN(C(=O)c1snc(C(N)=O)c1N)c1ccc2nc(C)sc2c1`: -5.66% (inactive).

In the case of `O=C(CCN1C(=O)C2C3C=CC(C3)C2C1=O)N1CCN(c2ccccc2F)CC1` (stereo unspecified), the inhibition was 18.6% (inactive). Take `COC(=O)CSc1nc2nc(-c3cccs3)cc(C(F)(F)F)c2c(=O)[nH]1`: the inhibition is -1.37% (inactive).

Turning to `CCOC(=O)c1cc2c(cn1)[nH]c1ccccc12`, the inhibition is 9.76% (inactive) and 5.1% (inactive). `CNC(=O)c1cc2c(cn1)[nH]c1ccccc12`: the inhibition is 3.35% (inactive). Next, `CCOC(=O)CCC(=O)Nc1ccc(S(=O)(=O)Nc2cc(OC)nc(OC)n2)cc1`: -6.86% (inactive). Consider `Cc1cc(C)c2c3c(sc2n1)C(=O)N(C)CC(=O)N3`, for which the inhibition was -4.13% (inactive).

Turning to `C/C(N)=C(/C#N)C(=O)COC(=O)CCC1CCCC1`, the inhibition is 0.41% (inactive).

As to `N#CCC(=O)Nc1ccc(C(=O)N2CCN(c3ccccn3)CC2)cc1`, the inhibition was 14.2% (inactive). Regarding `CN(C)c1ccc(CN(Cc2ccco2)C(=O)c2ccco2)cc1`, the inhibition is -2.38% (inactive). Next, `CS(=O)(=O)N1CCC(Oc2ccccc2C(=O)NC2CCCCCC2)CC1`: -17.3% (inactive). The figure for `CC(=O)c1cnc(Nc2cccc(C)c2)s1` is -8.01% (inactive).

With `Cn1c(CNC(=O)CNS(=O)(=O)c2ccc(Br)cc2)cc(=O)n(C)c1=O`, the inhibition is -1.92% (inactive). The figure for `CC(C)c1ccc(OCC(=O)NNC(=S)NC(=O)c2cccs2)c(Br)c1` is -8.98% (inactive); for `COc1ccc2oc(C(=O)OCC(=O)N(C)CC(=O)Nc3ccc(C)cc3)c(C)c2c1` it is 6.55% (inactive). With `O=C(c1ccc([N+](=O)[O-])o1)N1CCN(Cc2ccccc2)CC1`, the inhibition was -0.17% (inactive). As to `CC1CCN(C(=O)c2ccc([N+](=O)[O-])o2)CC1`, the inhibition was 5.43% (inactive). The figure for `COc1ccc(C(=O)Nc2ccc(N3CCCC3)cc2)cc1` is -0.89% (inactive). Next, `COc1ccccc1NC(=O)COc1ccc(C(=O)OCC(=O)NC(C)(C)C)cc1OC`: -5.27% (inactive); `Clc1ccccc1COc1ccc(/C=N/n2cnnc2)cc1`: -10.4% (inactive). For `COc1cc(/C=N/N=C(N)N)ccc1OCc1ccccc1Cl`, the inhibition is -7.28% (inactive). The figure for `NC(N)=N/N=C/c1ccc(Cl)cc1Cl` is 14.2% (inactive); for `FCCCOc1ccc(/C=N/OCc2ccc(Cl)cc2Cl)cc1` it is 14.7% (inactive). Next, `NC(N)=N/N=C/c1ccc(OCc2ccccc2)cc1`: 17% (inactive).

Take `COc1cc(/C=N/N=C(N)N)ccc1OCc1ccc(Cl)cc1`: the inhibition was 49.6% (inactive). With `CCCCCCCNC(=O)C1CC(=O)N(C)C(=Nc2ccc(OC)cc2)S1` (stereo unspecified), the inhibition was -2.09% (inactive). On to `CCOc1cc(C(=O)OC(C)C(=O)Nc2ccc(S(N)(=O)=O)cc2)ccc1OCC(=O)N1CCOCC1` (stereo unspecified), for which the inhibition is 8.2% (inactive).

With `CC(C)CN1C2CCCC1CC(NC(=O)c1ccc([N+](=O)[O-])cc1)C2` (stereo unspecified), the inhibition is 3.6% (inactive). The figure for `N/C(=N\NS(=O)(=O)c1ccccc1C(F)(F)F)c1ccccn1` is 2.11% (inactive); for `COc1cccc(C(=O)Nc2c3c(nc4c2CCC4)CCCC3)c1` it is -0.613% (inactive).

`CC(C)(C)C1CCC(C(=O)OCC(=O)N2CCN(C(=O)c3ccco3)CC2)CC1` (stereo unspecified): the inhibition is -8.5% (inactive). `O=c1c(C=NCc2cccnc2)c(C(F)(F)F)[nH]n1-c1nc2ccccc2s1`: the inhibition was 2.08% (inactive). Next, `COC(=O)C1=C(C)Nc2c(c(=O)n(C)c(=O)n2C)C1c1ccc(Cl)cc1` (stereo unspecified): 0.17% (inactive); `CC(=O)c1sc(-c2ccccn2)nc1C`: 3.14% (inactive); `N=c1ccn2c(n1)O[C@H]1[C@@H](CO)[C@H](O)O[C@H]12`: 2.95% (inactive). Next, `CCOC(=O)c1cn(-c2ccc(F)c(F)c2)c2c(F)c(F)c(F)c(F)c2c1=O`: -9.71% (inactive); `COC(=O)c1ccc(C)c(NC(=S)NCc2ccc(Cl)cc2)c1`: -7.26% (inactive). Take `COC(=O)c1cc(NC(=S)NCc2ccc(Cl)cc2)cc(C(=O)OC)c1`: the inhibition is -2.32% (inactive).

`O=C(Nc1ccccc1)O/N=C(\c1ccccc1)c1ccccn1`: the inhibition was -16.2% (inactive).

Regarding `Cc1ccc[n+](CC(=O)Nc2ccc([N+](=O)[O-])cc2)c1`, the inhibition was 6.66% (inactive). The figure for `Cc1cccc[n+]1CC(=O)Nc1ccc([N+](=O)[O-])cc1` is 1.95% (inactive). Take `N#Cc1ccccc1NC(=O)CSc1nnc(-c2ccccc2)n1-c1ccccc1`: the inhibition was 0.92% (inactive). Next, `COc1ccc2c(c1OC)C(=O)N(c1ccccc1)C2=O`: 9.99% (inactive).

Regarding `COc1ccc2c(c1OC)C(=O)N(c1ccc(O)cc1)C2=O`, the inhibition is -3.53% (inactive). `CCN(C(=S)NCc1ccccc1)c1ccccc1`: the inhibition was -2.51% (inactive).

Consider `Cc1c(NC(=O)C(=O)/C=C(\O)c2ccc(Cl)cc2)c(=O)n(-c2ccccc2)n1C`, for which the inhibition is -8.97% (inactive). As for `Cc1cc(C)nc(N/N=C/c2ccccc2)n1`, the inhibition is -1.28% (inactive). The figure for `O=C(N/N=C/c1ccncc1)c1cccs1` is -16.1% (inactive). The figure for `O=C(N/N=C/c1ccc(Br)s1)c1cccs1` is 5.12% (inactive); for `O=C(N/N=C/c1ccccn1)c1ccncc1` it is 10.1% (inactive); for `O=C(N/N=C/c1ccccn1)c1ccco1` it is 8.62% (inactive).

For the compound `O=C(N/N=C/c1ccccn1)c1ccc(Br)cc1`, the inhibition is 8.46% (inactive).

`Cc1ccc(/C=N/NC(=O)c2cccs2)s1`: the inhibition is -3.78% (inactive). Next, `CC(C)NC(=O)NC(=O)COC(=O)CCOc1ccccc1`: 1.53% (inactive); `O=C(CC1(CC2=NS(=O)(=O)c3ccccc3N2)CCCC1)NCCc1ccccc1`: -20.4% (inactive). For the compound `O=C(NCC1CC1)c1cc(-c2ccccc2)nn1CC1CC(c2cccc([N+](=O)[O-])c2)=NO1` (stereo unspecified), the inhibition is 4.4% (inactive). The figure for `Cc1ccc(Cl)cc1N1CCN(S(=O)(=O)c2c(C)[nH]c(=O)[nH]c2=O)CC1` is 8.84% (inactive); for `CCn1cc(C(=O)O)c(=O)c2cc(F)c(N3CCN(C(=S)NC(=O)c4c(OC)cccc4OC)CC3)cc21` it is 3.3% (inactive); for `C=CCNC(=S)N1CCN(c2cc3c(cc2F)c(=O)c(C(=O)O)cn3CC)CC1` it is -3.14% (inactive).

In the case of `Cn1nnnc1SCC(=O)NCCCc1ccccc1`, the inhibition was 0.19% (inactive). Take `Cc1cccc(NC(=O)COC(=O)Cc2c[nH]c3ccccc23)c1C`: the inhibition was -3.69% (inactive).

On to `O=C(NC(=S)NCc1cccnc1)c1cc(Br)ccc1Cl`, for which the inhibition is -7.31% (inactive).

As for `O=C(COc1ncnc2ccccc12)NCC1CCCO1` (stereo unspecified), the inhibition is 7.4% (inactive). For the compound `Cc1cc(S(=O)(=O)Nc2cccc([N+](=O)[O-])c2)c(C)s1`, the inhibition was -6.89% (inactive). Next, `O=C(NNS(=O)(=O)c1ccccc1[N+](=O)[O-])c1cccc([N+](=O)[O-])c1`: -5.01% (inactive); `Cc1occc1C(=O)NC(C)C12CC3CC(CC(C3)C1)C2` (stereo unspecified): 2.3% (inactive).

Regarding `CCC1(CC)Cc2ccccc2C(CC(=O)N2CCOCC2)=N1`, the inhibition was -0.09% (inactive). The figure for `COc1ccc(/C=C/C(=O)c2cc(Cl)cc(Cl)c2O)c(OC)c1` is 1.28% (inactive); for `Cc1ccc(C(C[N+](=O)[O-])c2c(-c3ccccc3O)[nH][nH]c2=O)cc1` (stereo unspecified) it is 3.54% (inactive).

As for `O=c1[nH][nH]c(-c2ccccc2O)c1C(C[N+](=O)[O-])c1ccccc1` (stereo unspecified), the inhibition is 10.2% (inactive). For `Cc1ccc2c(C)c(C(=O)Nc3cccnc3)oc2c1`, the inhibition is -1.18% (inactive). In the case of `CCN(CC)S(=O)(=O)c1ccc(/C=C/C(=O)Nc2ccc(Br)cc2F)cc1`, the inhibition is -3.09% (inactive). Next, `c1ccc2c(Nc3ccc4c(c3)OCCO4)c3c(nc2c1)CCC3`: 19.5% (inactive); `COc1ccc(Nc2c3c(nc4ccc(C)cc24)CCC3)cc1`: 26.7% (inactive). With `CC(=O)c1ccc(Nc2c3c(nc4ccccc24)CCCC3)cc1`, the inhibition is -0.46% (inactive). The figure for `COc1cc(Nc2c3c(nc4ccccc24)CCC3)cc(OC)c1OC` is -13.8% (inactive). The figure for `c1ccc2c(Nc3ccc4c(c3)OCCO4)c3c(nc2c1)CCCC3` is -7.16% (inactive); for `N#Cc1cccc(Nc2c3c(nc4ccccc24)CCC3)c1` it is -6.96% (inactive); for `Cc1ccc2nc3c(c(Nc4ccccc4)c2c1)CCC3` it is 1.9% (inactive). Next, `c1ccc(Nc2c3c(nc4ccccc24)CCC3)cc1`: -12.1% (inactive). On to `O=C(O)C1C2CCC(C2)C1C(=O)N1CCCC1` (stereo unspecified), for which the inhibition was 6.43% (inactive). As for `COc1ccc(S(=O)(=O)N(C)CC(=O)NCCC2=CCCCC2)cc1OC`, the inhibition is 9.61% (inactive). The figure for `C/C(CC(=O)Nc1ccccc1C(F)(F)F)=N\NC(=O)c1cnccn1` is -1.08% (inactive); for `CCCn1c(O)c(N=NC(=O)CNC(=O)Cc2ccc(OC)cc2)c2ccccc21` it is -19.2% (inactive). Take `CCCN(CCC)S(=O)(=O)c1cccc(C(=O)N=c2sccn2C)c1`: the inhibition is -5.43% (inactive).

Consider `Cc1cccc(NC(=O)c2cc([N+](=O)[O-])ccc2Cl)c1O`, for which the inhibition was -4.69% (inactive).
